In the supplement of paper PMC10849652:
The full data set covers some 7,900 targets. This sample favours those with a hit. About 0.6% of all pairs of compound and target were hits.

Legend:
Assay in all cases: log2 fold change, soluble protein after heating vs DMSO (PISA); higher = thermal stabilisation; K562 cells, 10 uM, 30 min; active = over 0.2 and 3.5 SD of the protein, either way, in both replicates (recomputed)
[1] = compound: Cc1ccc(NC(=O)c2ccc(CN3CC[C@H](N(C)C)C3)c(C(F)(F)F)c2)cc1Nc1nccc(-c2cncnc2)n1 [bafetinib]
In short: (§1)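 K562 cells at 2×10^6 cells/mL were exposed to 10 μM compound for 30 min, then aliquots were heated for 3 min across 48°C-58°C, pooled, and extracted in PBS containing 0.5% NP-40 at 4°C. The supernatant after 21,000xg for 90 min was taken as soluble protein and measured by TMTpro 16plex LC-MS/MS with channel sums equalised. Thermal stability is reported relative to control samples, with values from duplicates. Fold changes are given on a log2 scale.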

[2] = compound: Cc1cccc(CC(=O)N2CCc3c2ccc(-c2cn(C)c4ncnc(N)c24)c3F)n1
In short: as §1

[3] = compound: Cc1cn(-c2cc(NC(=O)c3ccc(C)c(Nc4nccc(-c5cccnc5)n4)c3)cc(C(F)(F)F)c2)cn1 [nilotinib]
In short: as §1

[4] = compound: Cc1nc(Nc2n[nH]c3c2CN(C(=O)N[C@H](CN(C)C)c2ccccc2)C3(C)C)c2sccc2n1
In short: as §1

[5] = compound: Cc1nc(Nc2ncc(C(=O)Nc3c(C)cccc3Cl)s2)cc(N2CCN(CCO)CC2)n1 [dasatinib]
In short: as §1

[6] = compound: Cc1ncc(-c2ccnc(Nc3ccc(S(C)(=O)=O)cc3)n2)n1C(C)C
In short: as §1

[7] = compound: Cn1cc(-c2ccc3c(c2)CCN3C(=O)Cc2cccc(C(F)(F)F)c2)c2c(N)ncnc21
In short: as §1

[8] = compound: Cn1cc(-c2ccc3nnc(C(F)(F)c4ccc5ncccc5c4)n3n2)cn1
In short: as §1

[9] = compound: Cn1cncc1[C@@](N)(c1ccc(Cl)cc1)c1ccc2c(c1)c(-c1cccc(Cl)c1)cc(=O)n2C [tipifarnib]
In short: as §1

[10] = compound: FC(F)(F)c1ccc(/C=C/c2nc(COc3ccc(CCCCn4ccnn4)cc3)co2)cc1 [mubritinib]
In short: as §1

Measured: log2 fold change

NOP56 (UniProt O00567)
Chain of UniProt O00567 (O00567 whole entry, looked up): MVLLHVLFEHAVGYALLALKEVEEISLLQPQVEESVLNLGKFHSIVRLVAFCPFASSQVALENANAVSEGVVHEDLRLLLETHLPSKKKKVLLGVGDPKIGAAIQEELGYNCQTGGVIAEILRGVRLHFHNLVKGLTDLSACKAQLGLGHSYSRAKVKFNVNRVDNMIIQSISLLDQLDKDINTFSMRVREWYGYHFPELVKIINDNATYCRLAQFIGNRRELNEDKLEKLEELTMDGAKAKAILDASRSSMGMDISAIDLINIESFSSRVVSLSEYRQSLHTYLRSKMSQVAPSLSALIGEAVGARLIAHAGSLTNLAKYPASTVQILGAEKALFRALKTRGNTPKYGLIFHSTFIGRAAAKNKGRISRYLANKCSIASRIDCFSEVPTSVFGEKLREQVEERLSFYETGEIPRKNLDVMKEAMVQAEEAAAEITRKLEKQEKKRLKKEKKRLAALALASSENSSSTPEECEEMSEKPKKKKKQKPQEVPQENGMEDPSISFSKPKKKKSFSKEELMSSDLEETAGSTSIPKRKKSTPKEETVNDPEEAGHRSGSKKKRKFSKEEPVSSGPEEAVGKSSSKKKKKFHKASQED
inactive: [1] 0.225 | [2] -0.099 | [3] 0.098 | [4] -0.018 | [5] 0.204 | [6] -0.026 | [7] -0.371 | [8] -0.18 | [9] 0.201 | [10] -0.164

NUP107 (UniProt P57740)
Chain of UniProt P57740 (P57740 whole entry, looked up): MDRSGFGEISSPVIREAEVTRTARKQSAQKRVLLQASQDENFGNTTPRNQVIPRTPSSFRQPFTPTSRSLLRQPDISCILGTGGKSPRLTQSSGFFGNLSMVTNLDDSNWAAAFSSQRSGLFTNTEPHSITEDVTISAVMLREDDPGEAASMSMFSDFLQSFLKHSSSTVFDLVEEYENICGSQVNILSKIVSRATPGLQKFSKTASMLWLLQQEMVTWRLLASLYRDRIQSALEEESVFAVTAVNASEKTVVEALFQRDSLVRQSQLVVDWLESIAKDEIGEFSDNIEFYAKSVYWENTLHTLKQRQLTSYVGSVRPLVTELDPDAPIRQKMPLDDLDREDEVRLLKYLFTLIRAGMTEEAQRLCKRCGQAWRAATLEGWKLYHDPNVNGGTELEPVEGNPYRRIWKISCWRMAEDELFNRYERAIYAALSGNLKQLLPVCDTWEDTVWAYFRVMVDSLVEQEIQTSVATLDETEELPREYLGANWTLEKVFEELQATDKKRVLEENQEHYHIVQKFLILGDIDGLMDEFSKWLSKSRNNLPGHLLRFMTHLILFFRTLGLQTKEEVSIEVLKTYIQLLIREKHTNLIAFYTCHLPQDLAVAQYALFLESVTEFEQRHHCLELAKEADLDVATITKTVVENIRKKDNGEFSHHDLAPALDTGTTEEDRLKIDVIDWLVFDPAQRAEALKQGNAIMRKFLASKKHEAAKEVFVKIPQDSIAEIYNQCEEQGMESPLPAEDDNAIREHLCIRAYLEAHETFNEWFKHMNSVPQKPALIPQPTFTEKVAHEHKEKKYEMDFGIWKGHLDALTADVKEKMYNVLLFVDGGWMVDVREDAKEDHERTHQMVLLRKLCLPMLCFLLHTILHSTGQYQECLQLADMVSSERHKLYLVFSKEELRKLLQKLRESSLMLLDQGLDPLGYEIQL
active: [2] 0.716
inactive: [1] -0.013 | [3] -0.027 | [4] -0.012 | [5] -0.12 | [6] -0.145 | [7] -0.077 | [8] -0.008 | [9] -0.026 | [10] -0.036

OXSM (UniProt Q9NWU1)
Chain of UniProt Q9NWU1 (Q9NWU1 whole entry, looked up): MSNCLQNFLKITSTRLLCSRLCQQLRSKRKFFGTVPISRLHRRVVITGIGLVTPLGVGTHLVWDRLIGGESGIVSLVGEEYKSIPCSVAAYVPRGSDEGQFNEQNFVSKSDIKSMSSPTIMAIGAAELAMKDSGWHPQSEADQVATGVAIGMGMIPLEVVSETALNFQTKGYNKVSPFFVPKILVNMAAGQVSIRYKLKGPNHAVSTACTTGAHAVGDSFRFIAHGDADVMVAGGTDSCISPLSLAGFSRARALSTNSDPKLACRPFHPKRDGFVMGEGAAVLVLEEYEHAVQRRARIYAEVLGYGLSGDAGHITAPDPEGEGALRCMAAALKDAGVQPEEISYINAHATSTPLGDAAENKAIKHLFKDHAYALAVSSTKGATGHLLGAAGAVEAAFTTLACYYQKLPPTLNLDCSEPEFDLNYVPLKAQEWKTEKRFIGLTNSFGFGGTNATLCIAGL
inactive: [1] -0.063 | [2] -0.034 | [3] 0.029 | [4] -0.002 | [5] 0.031 | [6] -0.015 | [7] 0.029 | [8] 0.021 | [9] -0.009 | [10] 0.023

NANS (UniProt Q9NR45)
inactive: [1] 0.04 | [2] 0.05 | [3] 0.069 | [4] -0.007 | [5] -0.018 | [6] -0.018 | [7] 0.05 | [8] -0.017 | [9] -0.067 | [10] -0.023

NHLRC2 (UniProt Q8NBF2)
Chain of UniProt Q8NBF2 (Q8NBF2 whole entry, looked up): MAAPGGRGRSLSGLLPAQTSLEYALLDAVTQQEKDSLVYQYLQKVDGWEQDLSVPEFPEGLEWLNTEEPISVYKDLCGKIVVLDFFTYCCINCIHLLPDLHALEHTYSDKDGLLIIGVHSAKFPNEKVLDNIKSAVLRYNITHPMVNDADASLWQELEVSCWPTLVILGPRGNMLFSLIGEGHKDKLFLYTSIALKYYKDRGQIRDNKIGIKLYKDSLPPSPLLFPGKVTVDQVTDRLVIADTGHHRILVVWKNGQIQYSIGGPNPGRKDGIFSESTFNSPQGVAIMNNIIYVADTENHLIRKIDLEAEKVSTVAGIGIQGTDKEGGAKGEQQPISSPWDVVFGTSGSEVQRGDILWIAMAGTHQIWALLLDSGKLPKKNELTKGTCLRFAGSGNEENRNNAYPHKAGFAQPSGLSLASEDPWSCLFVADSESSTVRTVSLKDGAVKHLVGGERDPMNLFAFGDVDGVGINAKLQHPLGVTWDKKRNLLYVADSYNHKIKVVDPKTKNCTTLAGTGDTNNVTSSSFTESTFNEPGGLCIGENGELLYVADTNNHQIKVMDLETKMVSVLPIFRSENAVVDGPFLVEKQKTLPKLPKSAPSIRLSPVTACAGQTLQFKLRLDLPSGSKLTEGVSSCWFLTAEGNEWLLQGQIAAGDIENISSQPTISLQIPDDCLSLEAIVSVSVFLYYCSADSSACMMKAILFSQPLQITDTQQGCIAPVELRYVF
inactive: [1] -0.141 | [2] 0.002 | [3] -0.05 | [4] -0.004 | [5] -0.052 | [6] -0.001 | [7] 0.042 | [8] 0.006 | [9] -0.024 | [10] 0.058

MON2 isoform 5 (UniProt Q7Z3U7)
inactive: [1] -0.001 | [2] 0.026 | [3] -0.053 | [4] -0.012 | [5] -0.132 | [6] 0.082 | [7] 0.008 | [8] 0.006 | [9] -0.071 | [10] -0.03

NEDD4L (UniProt Q96PU5)
inactive: [1] -0.037 | [2] -0.062 | [3] 0.015 | [4] -0.134 | [5] -0.103 | [6] 0.031 | [7] -0.097 | [8] -0.078 | [9] -0.022 | [10] 0.01

NNT (UniProt Q13423)
Chain of UniProt Q13423 (Q13423 whole entry, looked up): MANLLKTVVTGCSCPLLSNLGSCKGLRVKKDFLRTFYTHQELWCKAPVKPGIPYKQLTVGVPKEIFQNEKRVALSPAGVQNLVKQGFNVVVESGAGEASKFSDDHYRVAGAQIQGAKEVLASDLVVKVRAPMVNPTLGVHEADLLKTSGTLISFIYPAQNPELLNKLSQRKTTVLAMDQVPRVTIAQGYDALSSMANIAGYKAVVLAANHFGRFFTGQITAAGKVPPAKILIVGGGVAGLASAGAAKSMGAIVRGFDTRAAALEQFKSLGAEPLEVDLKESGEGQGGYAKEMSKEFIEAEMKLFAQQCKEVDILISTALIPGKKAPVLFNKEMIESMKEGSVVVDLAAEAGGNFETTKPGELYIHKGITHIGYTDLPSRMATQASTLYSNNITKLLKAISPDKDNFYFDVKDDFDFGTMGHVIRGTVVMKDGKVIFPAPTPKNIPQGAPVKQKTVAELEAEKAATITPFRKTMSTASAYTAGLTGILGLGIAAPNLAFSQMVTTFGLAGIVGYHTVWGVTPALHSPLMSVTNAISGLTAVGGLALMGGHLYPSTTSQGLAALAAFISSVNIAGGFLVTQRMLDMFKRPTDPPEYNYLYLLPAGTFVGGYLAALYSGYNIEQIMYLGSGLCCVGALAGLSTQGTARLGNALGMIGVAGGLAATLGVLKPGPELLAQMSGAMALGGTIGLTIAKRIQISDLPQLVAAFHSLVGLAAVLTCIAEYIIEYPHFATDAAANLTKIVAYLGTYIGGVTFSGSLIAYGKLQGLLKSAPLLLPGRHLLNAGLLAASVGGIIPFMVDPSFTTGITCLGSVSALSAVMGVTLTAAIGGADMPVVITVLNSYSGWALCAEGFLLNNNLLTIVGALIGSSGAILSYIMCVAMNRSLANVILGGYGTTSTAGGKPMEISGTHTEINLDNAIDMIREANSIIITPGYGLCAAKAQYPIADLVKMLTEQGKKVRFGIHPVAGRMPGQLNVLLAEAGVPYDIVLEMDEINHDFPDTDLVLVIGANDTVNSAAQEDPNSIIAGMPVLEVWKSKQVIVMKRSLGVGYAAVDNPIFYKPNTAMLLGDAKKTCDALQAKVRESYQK
inactive: [1] -0.02 | [2] 0.056 | [3] -0.005 | [4] -0.006 | [5] -0.02 | [6] -0.018 | [7] 0.071 | [8] 0.037 | [9] -0.034 | [10] 0.021

NDUFA12 (UniProt Q9UI09)
Chain of UniProt Q9UI09 (Q9UI09 whole entry, looked up): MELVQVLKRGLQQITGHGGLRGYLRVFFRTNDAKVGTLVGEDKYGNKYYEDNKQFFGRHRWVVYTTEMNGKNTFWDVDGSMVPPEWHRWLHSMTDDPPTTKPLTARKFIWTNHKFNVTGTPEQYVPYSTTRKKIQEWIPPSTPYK
inactive: [1] 0 | [2] 0.089 | [3] -0.158 | [4] -0.031 | [5] -0.107 | [6] 0.029 | [7] 0.109 | [8] 0.062 | [9] -0.007
active: [10] 0.326

MRPS9 (UniProt P82933)
inactive: [1] 0.106 | [2] 0.067 | [3] -0.094 | [4] 0.008 | [5] -0.023 | [6] -0.024 | [7] -0.073 | [8] 0.057 | [9] -0.025 | [10] 0.085

NUP210 (UniProt Q8TEM1)
inactive: [1] -0.178 | [2] 0.053 | [3] -0.125 | [4] -0.009 | [5] -0.118 | [6] -0.038 | [7] 0.055 | [8] 0 | [9] -0.039 | [10] 0.034

MPP1 (UniProt Q00013)
Chain of UniProt Q00013 (Q00013 whole entry, looked up): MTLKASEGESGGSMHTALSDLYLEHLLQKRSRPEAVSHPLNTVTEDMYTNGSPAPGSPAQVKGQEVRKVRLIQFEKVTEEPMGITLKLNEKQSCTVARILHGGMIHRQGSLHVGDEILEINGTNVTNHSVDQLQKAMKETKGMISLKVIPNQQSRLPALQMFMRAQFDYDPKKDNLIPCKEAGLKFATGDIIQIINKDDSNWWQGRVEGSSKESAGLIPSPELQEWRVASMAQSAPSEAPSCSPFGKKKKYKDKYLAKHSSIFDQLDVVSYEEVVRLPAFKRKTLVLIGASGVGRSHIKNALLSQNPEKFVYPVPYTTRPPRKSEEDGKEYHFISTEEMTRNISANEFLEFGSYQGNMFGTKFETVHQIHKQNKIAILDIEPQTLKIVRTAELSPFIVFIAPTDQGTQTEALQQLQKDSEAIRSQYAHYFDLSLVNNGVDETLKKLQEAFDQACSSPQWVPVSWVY
inactive: [1] 0.043 | [2] 0.035 | [3] 0.073 | [4] -0.179 | [5] -0.086 | [6] -0.019 | [7] 0.047 | [8] -0.023 | [9] -0.04 | [10] 0.034

NSDHL (UniProt Q15738)
Chain of UniProt Q15738 (Q15738 whole entry, looked up): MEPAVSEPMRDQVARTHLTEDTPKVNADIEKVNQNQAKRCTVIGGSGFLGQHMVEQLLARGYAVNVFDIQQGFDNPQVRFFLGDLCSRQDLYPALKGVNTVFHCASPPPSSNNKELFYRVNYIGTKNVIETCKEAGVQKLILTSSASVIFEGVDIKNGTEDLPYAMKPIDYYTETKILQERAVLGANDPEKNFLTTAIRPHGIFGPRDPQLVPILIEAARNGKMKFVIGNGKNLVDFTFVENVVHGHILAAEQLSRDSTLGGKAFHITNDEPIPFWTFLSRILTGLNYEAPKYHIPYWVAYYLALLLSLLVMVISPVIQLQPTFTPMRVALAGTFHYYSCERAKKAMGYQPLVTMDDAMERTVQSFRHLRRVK
inactive: [1] 0.006 | [2] 0.014 | [3] 0.033 | [4] -0.021 | [5] 0.054 | [6] 0.001 | [7] 0.11 | [8] 0.133 | [9] 0.029 | [10] 0.164

NUDT1 (UniProt P36639)
inactive: [1] 0.129 | [2] 0.052 | [3] -0.087 | [4] 0.271 | [5] -0.127 | [6] 0.301 | [7] 0.194 | [8] 0.06 | [9] -0.069 | [10] 0.137

MON1A (UniProt Q86VX9)
inactive: [1] -0.011 | [2] -0.112 | [3] -0.163 | [4] -0.056 | [5] 0.017 | [6] 0.138 | [8] -0.009 | [9] 0.082 | [10] -0.012

NAA38 isoform 2 (UniProt Q9BRA0)
Chain of UniProt Q9BRA0 (Q9BRA0 whole entry, looked up): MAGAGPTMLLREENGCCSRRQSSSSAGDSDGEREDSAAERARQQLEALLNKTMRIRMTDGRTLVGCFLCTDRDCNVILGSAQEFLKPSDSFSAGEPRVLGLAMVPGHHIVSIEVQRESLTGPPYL
inactive: [1] 0 | [2] -0.019 | [3] -0.128 | [4] 0.052 | [5] -0.051 | [6] -0.066 | [7] 0.028 | [8] -0.047 | [9] -0.039 | [10] -0.03
